T cruzi growth-1 – T. cruzi intracellular proliferation inhibitors, primary screen, cell-based, beta-gal Tulahuen parasites, NIH3T3 host, luminescence. actives 5.9% (n = 77,000). inhibition, % at 8.34 µM. AID 624255, 2012. T. cruzi beta-gal in NIH3T3, GalScreen luminescence, 90 h;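 active = mean inhibition above about 93%, with at least 55% of replicates each passing it, limit read from the data, passing the limit was not always enough; inconclusive = only one of those two conditions holds; inactive = neither condition holds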
Pf Dd2 inh – P. falciparum Dd2 growth inhibitors, primary screen, SYBR Green fluorescence, single dose replicates. 72 h; stronger effect = lower value. actives 2.3% (n = 94,000). activity change, % at 10 µM; in the data active = activity change below about -80%; inconclusive = no clear call, values can overlap the other calls
C diff growth – C. difficile growth inhibitors, primary screen, HTS | Clostridium difficile clinical isolate growth, OD600, 24 h; stronger effect = lower value | growth activity, negative = inhibition, % at 16 µg/mL (by protocol) | actives 0.25% (n = 86,000);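 active = mean growth activity at or below -80% and every replicate also at or below -80%; inconclusive = mean at or below -80% but some replicate above -80%; inactive = mean growth activity above -80%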;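 also: 0% = DMSO wells and -100% = levofloxacin 16 µg/mL wells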
T cruzi growth-2 – T. cruzi intracellular proliferation inhibitors, confirmation, cell-based, NIH3T3 host, beta-gal parasite, luminescence, cherry-pick. shares compounds with T cruzi growth-1. T. cruzi beta-gal in NIH3T3, GalScreen luminescence, 90 h. inhibition, % at 8.35 µM. actives 72% (n = 5,600). AID 651739, 2012;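 active = mean replicate inhibition above about 95% and at least 55% of replicates individually reaching it, limit read from the data; inconclusive = only one of the two criteria is met; inactive = neither criterion is met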
T cruzi growth-3 – inhibitors of intracellular T. cruzi replication, confirmation, NIH3T3 host cells, beta-gal parasites, cherry-pick, set 2; T. cruzi beta-gal in NIH3T3, GalScreen luminescence, 90 h; inhibition, % at 2.09 µM; shares compounds with T cruzi growth-1; actives 21% (n = 5,600);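 active = mean inhibition above about 95%, with at least 55% of replicates also reaching it, limit read from the data; inconclusive = meets just one of the two conditions; inactive = meets neither condition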;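 also: plate controls were neutral control median for no effect and positive control median for full effect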
3T3 cytotox – cytotoxicity in mouse NIH/3T3 fibroblasts, confirmation, cytotoxicity control for T. cruzi proliferation inhibitor project, cell-based, cherry-pick, single point. NIH/3T3 viability, CellTiter-Glo ATP luminescence, 90 h. shares compounds with T cruzi growth-1. cytotoxicity (signal decrease), % at 8.35 µM. actives 14% (n = 5,600);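 active = mean signal decrease across replicates above about 35% based on untreated-well scatter, with enough replicates individually passing, limit read from the data; inconclusive = no rule stated though some were filed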;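 also: 0% = median of neutral control wells and 100% = median of positive control wells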
3T3 cytotox 2 – NIH/3T3 fibroblast cytotoxicity, confirmation, cytotoxicity control, cell-based, cherry-pick, single point, set 2. shares compounds with T cruzi growth-1. NIH/3T3 viability, CellTiter-Glo ATP luminescence, 90 h. inhibition, % at 24.9 µM. actives 56% (n = 5,600);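 active = mean loss of cell viability signal at or above a set limit, and enough replicates individually reaching it; inconclusive = meets only the mean limit or only the replicate share; inactive = meets neither condition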;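 also: 0% = median of neutral control wells and 100% = median of positive control wells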
* = called active by the depositor. Only some compounds are listed: those with a hit (about 6.8% of all), similar ones and a draw of the others.

For CCC(=O)N1C[C@@H](C)[C@@H](OC)CN(C)C(=O)c2cc(NC(=O)NC(C)C)ccc2OC[C@@H]1C the results were T cruzi growth-1 -12.4, Pf Dd2 inh -7.7 and C diff growth -3.1.
For COc1ccc(S(=O)(=O)N2CCCCN3[C@@H](CO)[C@H](c4ccc(C#CC5CC5)cc4)[C@@H]3C2)cc1 the results were T cruzi growth-1 109.0*, Pf Dd2 inh -2.6, C diff growth 40.6, T cruzi growth-2 101.6*, T cruzi growth-3 66.4, 3T3 cytotox 45.3* and 3T3 cytotox 2 104.5*.
Screening CCS(=O)(=O)Nc1ccc2c(c1)C(=O)N(C)[C@H]1CC[C@@H](CC(=O)NCCOC)O[C@H]1CO2 returned T cruzi growth-1 3.3 and C diff growth -4.3.
For COCC(=O)N1CCC2(CC1)CN(C(=O)COC)[C@@H](CO)c1c2c2ccc(OC)cc2n1C the results were Pf Dd2 inh -6.4 and C diff growth -12.9.
C[C@@H]1CN([C@@H](C)CO)S(=O)(=O)c2ccc(-c3ccccc3F)cc2O[C@H]1CN(C)Cc1cccnc1 was read as T cruzi growth-1 101.0*, Pf Dd2 inh -67.7, C diff growth -1.4, T cruzi growth-2 100.8*, T cruzi growth-3 96.7*, 3T3 cytotox 56.1* and 3T3 cytotox 2 94.8*.
`N#C[C@@H]1[C@H](c2ccc(C3=CCCC3)cc2)[C@@H](CO)N1C(=O)NC1CCCC1` gave T cruzi growth-1 50.3, Pf Dd2 inh -77.3 and C diff growth 5.9.
For COc1ccc(NC(=O)Nc2cccc3c2O[C@@H](CN(C)C(=O)Nc2ccc(C(F)(F)F)cc2)[C@@H](C)CN([C@H](C)CO)C3=O)cc1 the results were T cruzi growth-1 48.7, Pf Dd2 inh -9.5 and C diff growth -2.5.
Screening COc1ccccc1C#Cc1ccc([C@@H]2[C@H]3CN(C(=O)C4CC4)CCCCN3[C@H]2CO)cc1 returned T cruzi growth-1 103.3*, Pf Dd2 inh 2.3, C diff growth -3.8, T cruzi growth-2 109.2*, T cruzi growth-3 50.3, 3T3 cytotox inconclusive and 3T3 cytotox 2 102.2*.
Screening C[C@H]1CN([C@@H](C)CO)C(=O)c2cc(NS(=O)(=O)c3ccc(Cl)cc3)ccc2O[C@@H]1CN(C)Cc1ccc(Oc2ccccc2)cc1 returned T cruzi growth-1 inconclusive, Pf Dd2 inh 5.7, C diff growth 61.4, T cruzi growth-2 108.4*, T cruzi growth-3 36.6, 3T3 cytotox 29.0 and 3T3 cytotox 2 105.0*.
Screening O=C(C1CCCC1)N1CC2(C1)[C@H](c1ccccc1)[C@@H](CO)N2Cc1cncnc1 returned Pf Dd2 inh 34.1 and C diff growth -0.3.
For COc1ccc2c3c([nH]c2c1)[C@@H](CO)N(Cc1ccccc1F)CC31CCN(C)CC1 the results were Pf Dd2 inh -77.2 and C diff growth 4.9.
Screening C[C@@H]1CN([C@@H](C)CO)C(=O)c2cc(NC(=O)Nc3ccccc3)ccc2O[C@@H](C)CCCCO[C@H]1CN(C)C(=O)Cc1ccccc1 returned T cruzi growth-1 25.1 and Pf Dd2 inh -33.6.
Screening C[C@@H]1CCCCO[C@@H](CN(C)C)[C@H](C)CN([C@H](C)CO)C(=O)c2cc(NC(=O)Nc3ccc(C(F)(F)F)cc3)ccc2O1 returned T cruzi growth-1 25.5, Pf Dd2 inh 12.6 and C diff growth 12.7.
`Cc1ccc(S(=O)(=O)N(C)C[C@@H]2OCCCC[C@H](C)Oc3ccc(NS(C)(=O)=O)cc3C(=O)N([C@H](C)CO)C[C@@H]2C)cc1` gave T cruzi growth-1 -15.9, Pf Dd2 inh -27.1 and C diff growth -0.8.
`COc1ccc(CN(C)C[C@H]2OCCCC[C@@H](C)Oc3ccc(NC(=O)Nc4ccc(C(F)(F)F)cc4)cc3C(=O)N([C@H](C)CO)C[C@H]2C)cc1` gave T cruzi growth-1 101.0, Pf Dd2 inh -67.0 and C diff growth -22.2.
For Cc1ccccc1S(=O)(=O)N(C)C[C@@H]1OCc2ccccc2-c2ccccc2C(=O)N([C@H](C)CO)C[C@H]1C the results were T cruzi growth-1 91.3, Pf Dd2 inh 3.0 and C diff growth -5.6.
For C[C@H]1CCCCO[C@@H](CN(C)C(=O)c2ccccc2)[C@@H](C)CN([C@@H](C)CO)C(=O)c2cc(NC(=O)Nc3ccc(F)cc3)ccc2O1 the results were T cruzi growth-1 inconclusive, Pf Dd2 inh -68.0, C diff growth -13.4, T cruzi growth-2 115.1*, T cruzi growth-3 11.6, 3T3 cytotox 3.2 and 3T3 cytotox 2 15.1.
O=C(C[C@H]1CC[C@@H]2[C@H](COC[C@@H](O)CN2C(=O)Nc2ccc(Cl)c(Cl)c2)O1)NCc1ccc(Cl)c(Cl)c1 was read as T cruzi growth-1 98.3*, Pf Dd2 inh -1.1, T cruzi growth-2 88.3, T cruzi growth-3 101.6*, 3T3 cytotox 31.5 and 3T3 cytotox 2 106.3*.
For C[C@@H]1CCCCO[C@@H](CN(C)Cc2ccc(C(F)(F)F)cc2)[C@H](C)CN([C@@H](C)CO)C(=O)c2cc(NS(=O)(=O)c3cccs3)ccc2O1 the results were T cruzi growth-1 112.5*, Pf Dd2 inh -40.2, C diff growth -0.7, T cruzi growth-2 103.0*, T cruzi growth-3 99.1*, 3T3 cytotox inconclusive and 3T3 cytotox 2 105.6*.
For CO[C@H](CN(C)C(=O)C1CCOCC1)[C@@H](C)CN(C(=O)Nc1ccc(C(F)(F)F)cc1)[C@H](C)CO the results were T cruzi growth-1 72.0 and Pf Dd2 inh -10.8.
Screening COc1ccc(C#Cc2cnc3c(c2)C(=O)N([C@@H](C)CO)C[C@@H](C)[C@@H](CN(C)CC2CC2)O3)cc1 returned T cruzi growth-1 85.5 and Pf Dd2 inh -70.4.
`C[C@@H]1CN([C@H](C)CO)C(=O)c2cc(C#Cc3ccc(F)cc3)cnc2O[C@H]1CN(C)C(=O)Nc1ccc(F)cc1` gave T cruzi growth-1 8.4 and Pf Dd2 inh -23.2.
For CC=Cc1ccc2n(c1=O)C[C@H]1[C@H](CO)[C@@H](C(=O)N[C@@H](C)c3ccccc3)[C@@H]2N1Cc1ccccc1 (mixture of isomers) the results were Pf Dd2 inh 12.5 and C diff growth -8.8.
`C[C@@H]1CN([C@@H](C)CO)C(=O)c2cc(NC(=O)c3ccncc3)ccc2O[C@@H](C)CCCCO[C@@H]1CN(C)C(=O)c1ccccc1` gave T cruzi growth-1 48.1, Pf Dd2 inh -12.7 and C diff growth -0.8.
